Tests used:
Experiment in all cases: log2 ratio of Biotin-Ahx-Ub-VS probe labelling (fragment/DMSO); higher = less target engagement (more negative = stronger competition), active = hit call of the paper (q ≤ 0.05, log2 ratio ≤ -1)
Settings in all cases: compound concentration: 200 uM; treatment time: 3 h
[1] = molecular target: T1, USP42 (UniProt Q9H9J4)
T1 sequence (whole entry): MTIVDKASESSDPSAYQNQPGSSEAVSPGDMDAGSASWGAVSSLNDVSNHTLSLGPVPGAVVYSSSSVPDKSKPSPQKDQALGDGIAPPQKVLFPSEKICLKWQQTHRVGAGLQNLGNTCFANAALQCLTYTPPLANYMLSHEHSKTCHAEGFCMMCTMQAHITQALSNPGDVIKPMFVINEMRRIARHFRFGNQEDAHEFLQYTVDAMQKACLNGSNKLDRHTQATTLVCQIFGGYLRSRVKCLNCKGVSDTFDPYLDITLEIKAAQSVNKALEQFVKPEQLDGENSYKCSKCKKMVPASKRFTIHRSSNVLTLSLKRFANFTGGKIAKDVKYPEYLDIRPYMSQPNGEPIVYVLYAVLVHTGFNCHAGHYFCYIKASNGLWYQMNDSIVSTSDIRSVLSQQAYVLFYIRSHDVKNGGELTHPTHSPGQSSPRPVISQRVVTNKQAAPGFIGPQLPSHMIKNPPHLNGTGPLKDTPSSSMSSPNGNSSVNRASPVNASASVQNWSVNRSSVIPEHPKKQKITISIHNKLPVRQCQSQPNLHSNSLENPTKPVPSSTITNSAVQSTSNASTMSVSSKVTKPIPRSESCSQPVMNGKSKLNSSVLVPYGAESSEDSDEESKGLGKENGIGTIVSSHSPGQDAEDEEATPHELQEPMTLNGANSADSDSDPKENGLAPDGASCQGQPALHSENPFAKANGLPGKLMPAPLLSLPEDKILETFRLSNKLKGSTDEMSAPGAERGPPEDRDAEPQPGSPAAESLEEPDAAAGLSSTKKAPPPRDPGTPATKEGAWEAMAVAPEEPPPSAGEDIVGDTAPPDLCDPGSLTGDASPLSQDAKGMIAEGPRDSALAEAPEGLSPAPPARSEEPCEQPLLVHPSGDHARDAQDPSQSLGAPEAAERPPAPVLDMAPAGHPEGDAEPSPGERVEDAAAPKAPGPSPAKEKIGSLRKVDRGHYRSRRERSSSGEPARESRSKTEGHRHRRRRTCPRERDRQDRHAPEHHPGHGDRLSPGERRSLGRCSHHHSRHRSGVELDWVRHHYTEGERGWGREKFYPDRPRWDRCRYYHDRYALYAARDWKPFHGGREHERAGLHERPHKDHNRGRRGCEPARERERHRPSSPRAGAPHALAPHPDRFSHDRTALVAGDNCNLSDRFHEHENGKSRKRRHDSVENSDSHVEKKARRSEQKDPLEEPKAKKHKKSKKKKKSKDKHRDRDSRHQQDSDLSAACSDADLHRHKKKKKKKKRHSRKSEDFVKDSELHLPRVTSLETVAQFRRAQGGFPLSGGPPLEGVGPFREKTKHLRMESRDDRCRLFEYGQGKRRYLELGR
Summary of the method: (§1)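 HEK293T lysate in Tris/CHAPS/IGEPAL buffer with protease inhibitors (495 µg per sample) was given fragment at 200 µM or vehicle for 3 h, in triplicate. It then received Biotin-Ahx-Ub-VS at 0.5 µM final for 1 h. Labelled DUBs were NeutrAvidin-enriched, digested with LysC and trypsin, and run by diaPASEF LC-MS/MS. Values are average log2 fragment/vehicle ratios by unpaired t-test on global-median-normalised Spectronaut quantities of proteins with ≥2 unique peptides.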

[2] = molecular target: USP46 (UniProt P62068)
USP46, sequence (P62068 whole entry): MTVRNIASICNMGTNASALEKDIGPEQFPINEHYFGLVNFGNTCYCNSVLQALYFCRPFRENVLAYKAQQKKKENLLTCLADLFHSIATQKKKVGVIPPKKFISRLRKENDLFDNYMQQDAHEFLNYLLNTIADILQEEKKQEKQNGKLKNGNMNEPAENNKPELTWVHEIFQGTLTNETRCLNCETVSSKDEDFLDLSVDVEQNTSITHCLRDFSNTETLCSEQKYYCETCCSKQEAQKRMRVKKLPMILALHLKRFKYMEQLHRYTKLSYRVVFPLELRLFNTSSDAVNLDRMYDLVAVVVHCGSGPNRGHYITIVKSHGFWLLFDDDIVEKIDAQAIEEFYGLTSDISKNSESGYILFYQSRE
Summary of the method: as §1

[3] = molecular target: T2, USP47 (UniProt Q96K76)
T2 sequence (whole entry): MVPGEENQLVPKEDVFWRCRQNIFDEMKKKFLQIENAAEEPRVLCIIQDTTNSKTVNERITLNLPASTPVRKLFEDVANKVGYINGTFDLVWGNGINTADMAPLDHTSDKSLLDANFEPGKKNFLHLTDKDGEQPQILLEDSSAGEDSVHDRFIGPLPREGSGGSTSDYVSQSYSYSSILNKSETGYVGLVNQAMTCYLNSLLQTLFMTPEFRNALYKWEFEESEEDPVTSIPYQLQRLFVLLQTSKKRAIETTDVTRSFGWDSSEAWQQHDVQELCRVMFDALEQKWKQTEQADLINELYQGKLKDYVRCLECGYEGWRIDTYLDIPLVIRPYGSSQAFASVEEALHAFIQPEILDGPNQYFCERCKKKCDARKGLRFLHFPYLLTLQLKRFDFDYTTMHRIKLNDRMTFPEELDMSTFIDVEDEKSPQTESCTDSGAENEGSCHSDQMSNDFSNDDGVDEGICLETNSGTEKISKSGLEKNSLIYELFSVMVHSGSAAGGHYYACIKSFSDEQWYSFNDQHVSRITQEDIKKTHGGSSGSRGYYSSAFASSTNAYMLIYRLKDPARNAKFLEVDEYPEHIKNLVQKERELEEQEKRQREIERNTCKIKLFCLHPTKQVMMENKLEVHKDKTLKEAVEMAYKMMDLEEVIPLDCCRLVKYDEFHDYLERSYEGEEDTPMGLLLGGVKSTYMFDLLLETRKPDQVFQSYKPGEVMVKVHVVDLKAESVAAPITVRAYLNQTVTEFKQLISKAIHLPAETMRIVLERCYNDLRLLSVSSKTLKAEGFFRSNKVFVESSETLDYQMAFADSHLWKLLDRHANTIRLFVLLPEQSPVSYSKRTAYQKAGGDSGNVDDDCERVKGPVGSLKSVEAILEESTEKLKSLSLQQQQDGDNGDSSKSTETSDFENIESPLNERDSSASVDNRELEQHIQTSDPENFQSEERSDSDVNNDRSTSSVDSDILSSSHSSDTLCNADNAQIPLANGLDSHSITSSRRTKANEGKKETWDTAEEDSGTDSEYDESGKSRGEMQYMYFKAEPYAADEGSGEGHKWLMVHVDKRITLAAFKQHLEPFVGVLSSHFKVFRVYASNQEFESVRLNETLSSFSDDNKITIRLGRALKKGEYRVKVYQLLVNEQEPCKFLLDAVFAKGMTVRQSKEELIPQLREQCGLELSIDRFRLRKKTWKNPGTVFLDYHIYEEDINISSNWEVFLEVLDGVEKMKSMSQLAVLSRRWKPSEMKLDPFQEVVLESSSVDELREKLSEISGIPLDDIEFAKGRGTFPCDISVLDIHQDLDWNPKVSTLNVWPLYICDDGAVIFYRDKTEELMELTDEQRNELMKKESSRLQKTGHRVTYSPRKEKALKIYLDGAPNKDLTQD
Summary of the method: as §1

[4] = molecular target: T3, USP48 (UniProt Q86UV5)
T3 sequence (whole entry): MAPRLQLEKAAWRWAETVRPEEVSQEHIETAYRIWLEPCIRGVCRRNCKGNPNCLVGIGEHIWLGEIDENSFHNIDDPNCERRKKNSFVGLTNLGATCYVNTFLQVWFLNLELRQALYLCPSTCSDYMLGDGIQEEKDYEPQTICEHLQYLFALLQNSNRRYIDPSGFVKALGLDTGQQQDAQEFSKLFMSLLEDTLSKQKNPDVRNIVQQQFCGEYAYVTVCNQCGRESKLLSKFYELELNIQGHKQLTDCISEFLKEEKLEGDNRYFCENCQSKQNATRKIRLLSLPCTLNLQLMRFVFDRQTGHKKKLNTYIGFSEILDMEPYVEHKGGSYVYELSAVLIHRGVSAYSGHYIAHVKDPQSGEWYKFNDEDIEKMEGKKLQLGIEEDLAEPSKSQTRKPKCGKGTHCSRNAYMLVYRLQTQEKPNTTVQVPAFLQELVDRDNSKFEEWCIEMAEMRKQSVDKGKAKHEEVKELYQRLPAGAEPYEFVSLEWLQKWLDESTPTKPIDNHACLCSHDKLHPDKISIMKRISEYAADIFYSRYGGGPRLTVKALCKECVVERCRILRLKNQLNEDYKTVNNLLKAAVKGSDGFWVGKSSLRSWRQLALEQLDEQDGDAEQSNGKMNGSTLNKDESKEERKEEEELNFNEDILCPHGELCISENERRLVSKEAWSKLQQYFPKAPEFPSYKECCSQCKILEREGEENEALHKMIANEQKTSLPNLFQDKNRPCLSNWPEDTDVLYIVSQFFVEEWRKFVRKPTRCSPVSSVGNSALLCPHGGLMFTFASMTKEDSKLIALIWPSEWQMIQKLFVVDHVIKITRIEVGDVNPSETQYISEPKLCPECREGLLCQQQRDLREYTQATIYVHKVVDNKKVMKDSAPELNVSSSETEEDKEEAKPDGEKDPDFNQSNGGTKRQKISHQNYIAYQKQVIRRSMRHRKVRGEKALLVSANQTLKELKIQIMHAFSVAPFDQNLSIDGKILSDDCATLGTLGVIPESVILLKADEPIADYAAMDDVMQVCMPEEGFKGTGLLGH
Summary of the method: as §1

[5] = molecular target: T4, USP5 (UniProt P45974)
T4 sequence (whole entry): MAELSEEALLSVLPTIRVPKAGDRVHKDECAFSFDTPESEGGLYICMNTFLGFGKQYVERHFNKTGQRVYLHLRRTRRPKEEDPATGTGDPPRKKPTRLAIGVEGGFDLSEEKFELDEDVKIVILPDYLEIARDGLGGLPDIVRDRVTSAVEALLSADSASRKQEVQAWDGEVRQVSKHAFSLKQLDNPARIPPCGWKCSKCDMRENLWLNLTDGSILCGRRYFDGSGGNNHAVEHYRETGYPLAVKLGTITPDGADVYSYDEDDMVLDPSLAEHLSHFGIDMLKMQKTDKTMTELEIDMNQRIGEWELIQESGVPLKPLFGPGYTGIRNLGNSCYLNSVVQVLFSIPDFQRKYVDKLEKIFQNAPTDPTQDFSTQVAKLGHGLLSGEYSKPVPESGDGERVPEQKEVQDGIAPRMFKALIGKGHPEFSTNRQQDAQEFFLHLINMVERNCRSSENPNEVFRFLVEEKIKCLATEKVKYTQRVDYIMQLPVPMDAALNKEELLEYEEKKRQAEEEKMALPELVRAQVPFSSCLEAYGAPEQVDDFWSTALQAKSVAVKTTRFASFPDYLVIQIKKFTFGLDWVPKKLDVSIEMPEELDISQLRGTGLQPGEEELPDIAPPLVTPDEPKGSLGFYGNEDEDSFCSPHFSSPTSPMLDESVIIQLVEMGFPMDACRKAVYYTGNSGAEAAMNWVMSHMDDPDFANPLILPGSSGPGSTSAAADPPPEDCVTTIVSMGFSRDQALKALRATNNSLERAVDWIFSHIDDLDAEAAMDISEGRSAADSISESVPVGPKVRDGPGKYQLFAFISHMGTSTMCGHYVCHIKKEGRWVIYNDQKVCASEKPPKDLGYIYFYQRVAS
Summary of the method: as §1

[6] = molecular target: USP54 (UniProt Q70EL1)
USP54, sequence (Q70EL1 whole entry): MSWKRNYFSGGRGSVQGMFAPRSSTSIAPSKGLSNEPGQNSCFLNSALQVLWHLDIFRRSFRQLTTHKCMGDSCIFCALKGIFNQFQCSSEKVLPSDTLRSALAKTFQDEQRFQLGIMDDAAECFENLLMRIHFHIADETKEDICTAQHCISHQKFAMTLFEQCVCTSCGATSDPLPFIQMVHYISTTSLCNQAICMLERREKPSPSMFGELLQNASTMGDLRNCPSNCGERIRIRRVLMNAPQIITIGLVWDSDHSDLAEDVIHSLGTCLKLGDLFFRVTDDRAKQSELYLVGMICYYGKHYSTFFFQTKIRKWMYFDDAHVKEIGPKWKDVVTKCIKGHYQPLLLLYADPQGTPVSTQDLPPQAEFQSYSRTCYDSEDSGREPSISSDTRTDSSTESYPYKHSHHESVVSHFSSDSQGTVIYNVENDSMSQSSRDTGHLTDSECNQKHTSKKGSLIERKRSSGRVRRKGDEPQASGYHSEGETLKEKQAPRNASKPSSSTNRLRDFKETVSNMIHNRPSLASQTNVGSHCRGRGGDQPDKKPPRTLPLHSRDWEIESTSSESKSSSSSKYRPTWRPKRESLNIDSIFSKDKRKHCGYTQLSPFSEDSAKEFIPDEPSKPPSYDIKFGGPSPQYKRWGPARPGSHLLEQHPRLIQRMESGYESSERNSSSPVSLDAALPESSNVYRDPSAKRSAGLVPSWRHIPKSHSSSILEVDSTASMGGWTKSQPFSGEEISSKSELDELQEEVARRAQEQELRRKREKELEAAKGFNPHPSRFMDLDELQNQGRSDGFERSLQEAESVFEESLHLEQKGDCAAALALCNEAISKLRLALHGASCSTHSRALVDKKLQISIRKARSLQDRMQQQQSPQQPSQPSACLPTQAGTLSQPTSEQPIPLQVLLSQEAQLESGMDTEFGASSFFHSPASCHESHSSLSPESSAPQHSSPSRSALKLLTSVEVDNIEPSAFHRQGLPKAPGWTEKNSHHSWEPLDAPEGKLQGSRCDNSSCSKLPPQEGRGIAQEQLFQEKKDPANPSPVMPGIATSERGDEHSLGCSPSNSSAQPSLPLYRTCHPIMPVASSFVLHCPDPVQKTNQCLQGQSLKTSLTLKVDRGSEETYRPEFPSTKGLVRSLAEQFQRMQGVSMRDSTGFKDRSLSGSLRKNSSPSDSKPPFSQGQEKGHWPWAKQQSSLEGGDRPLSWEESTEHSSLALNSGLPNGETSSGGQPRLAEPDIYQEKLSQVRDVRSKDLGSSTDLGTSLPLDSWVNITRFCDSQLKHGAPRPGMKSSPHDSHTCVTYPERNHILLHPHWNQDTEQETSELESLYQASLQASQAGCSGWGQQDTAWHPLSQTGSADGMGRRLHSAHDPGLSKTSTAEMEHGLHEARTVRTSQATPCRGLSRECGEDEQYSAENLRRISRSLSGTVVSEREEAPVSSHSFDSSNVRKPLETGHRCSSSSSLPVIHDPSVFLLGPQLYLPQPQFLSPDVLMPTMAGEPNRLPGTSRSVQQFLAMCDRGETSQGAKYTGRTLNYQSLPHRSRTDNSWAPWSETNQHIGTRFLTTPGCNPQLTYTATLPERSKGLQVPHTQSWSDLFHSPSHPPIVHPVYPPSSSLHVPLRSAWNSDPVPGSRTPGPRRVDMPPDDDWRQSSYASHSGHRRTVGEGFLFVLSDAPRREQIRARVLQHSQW
Summary of the method: as §1

[7] = molecular target: USP7 (UniProt Q93009)
USP7, sequence (Q93009 whole entry, looked up): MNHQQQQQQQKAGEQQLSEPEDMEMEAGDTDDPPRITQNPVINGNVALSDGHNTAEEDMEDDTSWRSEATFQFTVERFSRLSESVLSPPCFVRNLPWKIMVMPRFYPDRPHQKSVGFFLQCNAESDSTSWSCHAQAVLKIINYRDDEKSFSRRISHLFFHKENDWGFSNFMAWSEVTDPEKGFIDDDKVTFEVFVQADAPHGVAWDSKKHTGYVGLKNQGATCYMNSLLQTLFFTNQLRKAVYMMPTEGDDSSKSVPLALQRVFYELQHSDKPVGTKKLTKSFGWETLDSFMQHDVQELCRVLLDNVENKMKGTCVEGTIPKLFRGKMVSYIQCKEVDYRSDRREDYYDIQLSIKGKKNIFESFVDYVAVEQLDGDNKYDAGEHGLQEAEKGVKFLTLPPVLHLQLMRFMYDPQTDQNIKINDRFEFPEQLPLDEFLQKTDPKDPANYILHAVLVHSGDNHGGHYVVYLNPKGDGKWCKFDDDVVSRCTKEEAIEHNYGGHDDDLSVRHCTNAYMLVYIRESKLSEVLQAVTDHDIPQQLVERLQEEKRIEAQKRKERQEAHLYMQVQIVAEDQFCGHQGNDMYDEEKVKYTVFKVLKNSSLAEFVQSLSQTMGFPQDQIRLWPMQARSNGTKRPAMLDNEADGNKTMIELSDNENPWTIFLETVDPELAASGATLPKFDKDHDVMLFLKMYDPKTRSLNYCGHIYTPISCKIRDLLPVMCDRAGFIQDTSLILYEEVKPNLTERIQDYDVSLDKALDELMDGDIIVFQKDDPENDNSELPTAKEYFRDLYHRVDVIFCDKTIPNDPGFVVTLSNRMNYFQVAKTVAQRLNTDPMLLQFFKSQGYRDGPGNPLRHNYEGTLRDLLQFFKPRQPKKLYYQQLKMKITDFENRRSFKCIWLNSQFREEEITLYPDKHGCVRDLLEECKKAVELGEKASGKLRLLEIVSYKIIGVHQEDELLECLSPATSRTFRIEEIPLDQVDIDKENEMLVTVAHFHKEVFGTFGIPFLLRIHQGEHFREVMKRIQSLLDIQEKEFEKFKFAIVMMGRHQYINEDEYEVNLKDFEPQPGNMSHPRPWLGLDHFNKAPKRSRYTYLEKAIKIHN
Summary of the method: as §1

[8] = molecular target: T5, USP8 (UniProt P40818)
T5 sequence (whole entry): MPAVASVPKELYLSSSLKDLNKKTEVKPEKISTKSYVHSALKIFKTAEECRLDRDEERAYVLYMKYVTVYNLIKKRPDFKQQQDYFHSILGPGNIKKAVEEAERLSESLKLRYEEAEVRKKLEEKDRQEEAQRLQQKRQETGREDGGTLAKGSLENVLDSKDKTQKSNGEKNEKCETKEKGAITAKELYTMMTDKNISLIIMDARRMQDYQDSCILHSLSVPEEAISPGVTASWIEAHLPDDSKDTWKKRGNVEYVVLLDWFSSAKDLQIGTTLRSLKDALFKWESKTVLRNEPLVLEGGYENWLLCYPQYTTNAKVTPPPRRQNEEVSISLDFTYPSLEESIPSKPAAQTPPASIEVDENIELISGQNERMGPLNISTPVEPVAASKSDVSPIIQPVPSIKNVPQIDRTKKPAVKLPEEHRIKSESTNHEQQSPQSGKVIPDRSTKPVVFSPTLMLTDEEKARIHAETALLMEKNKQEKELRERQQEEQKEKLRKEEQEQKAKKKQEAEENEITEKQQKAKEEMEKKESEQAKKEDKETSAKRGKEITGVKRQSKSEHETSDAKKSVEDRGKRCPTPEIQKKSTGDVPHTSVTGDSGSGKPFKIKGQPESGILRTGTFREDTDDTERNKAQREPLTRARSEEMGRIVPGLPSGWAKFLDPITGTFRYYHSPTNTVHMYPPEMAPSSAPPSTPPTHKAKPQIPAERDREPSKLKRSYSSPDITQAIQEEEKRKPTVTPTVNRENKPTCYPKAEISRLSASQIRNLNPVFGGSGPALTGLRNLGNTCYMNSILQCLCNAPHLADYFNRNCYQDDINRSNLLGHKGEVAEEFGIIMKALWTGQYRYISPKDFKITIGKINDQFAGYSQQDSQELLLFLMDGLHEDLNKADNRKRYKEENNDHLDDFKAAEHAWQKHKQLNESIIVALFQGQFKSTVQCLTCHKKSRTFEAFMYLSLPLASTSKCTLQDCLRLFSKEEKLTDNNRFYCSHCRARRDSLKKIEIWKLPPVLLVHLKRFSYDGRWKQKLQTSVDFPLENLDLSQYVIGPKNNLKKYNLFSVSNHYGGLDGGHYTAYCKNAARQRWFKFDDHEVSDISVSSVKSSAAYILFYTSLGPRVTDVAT
Summary of the method: as §1

Measured: log2 ratio of Biotin-Ahx-Ub-VS probe labelling

Cl.O=C(CCl)NC1(c2ncccn2)CCC1
inactive: [1] 0.259 | [2] 0.267 | [3] -0.186 | [4] -0.0959 | [5] -0.174 | [6] -0.292 | [7] -0.0088 | [8] -0.47

— the supplement of paper PMC11732987, “Enantioselective OTUD7B fragment discovery through chemoproteomics screening and high-throughput optimisation” (Communications Chemistry, 2025)
